Laboratory results from PubChem BioAssay (NCATS).
“And” between values parts separate entries of the source, which are not always exact repeats. Identical values can stand only once. Inconclusive results are not listed. Where a call stands in place of a potency, no number is given. Where a structure was tested more than once in an assay, its records may differ in their call. The source made the active and inactive calls. Unless noted, the call rests on the fitted dose curve; in most records, active means well fitted curve in the direction sought with a large enough effect; inconclusive means small, poorly fitted or top-dose-only effect, or another doubt; inactive means no such curve, though single readings can be large; an effect the other way counts as inactive or inconclusive.

Tests used:
[1] = Cellular Toxicity (caspase-3) HUV-EC-C (AID 656)
Method in brief: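 HUV-EC-C cells (1000/well) in complete medium, compound-treated 16 h at 37 °C; caspase-3/7 activity read by Caspase-Glo 3/7 luminescence. Normalized to DMSO (basal) and 100 uM tamoxifen (100%); AC50 from Hill-equation concentration-response fits.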

[2] = molecular target: Cytochrome P450 3A4 (Homo sapiens) (UniProt P08684); test: qHTS Assay for Inhibitors and Substrates of Cytochrome P450 3A4 (AID 884); further: nearly all actives have a fitted effect of over 50% in size; further: potency means the concentration at half of the fitted maximal effect
Method in brief: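 Luminescent readout of luciferin produced by CYP3A4 (20 nM) dealkylation of Luciferin-PPXE, 25 uM (its KM). NADPH-driven reaction ran 60 min at RT after 10 min compound preincubation; data scaled to 57 uM ketoconazole as 100% inhibition.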

[3] = Cell Viability - LYMP2-003 (AID 965);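 further: cells exposed to compounds for 24 h before reading; nearly all actives have a fitted effect of over 50% in size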
Method in brief: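 Human lymphoblastoid LYMP2-003 cells, 2500/well, exposed to compounds for 24 h at 37 C in complete medium. Viability read as intracellular ATP by CellTiter-Glo luminescence; AC50 from Hill-equation fits of qHTS concentration-response data.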

[4] = Cell Viability - LYMP2-015 (AID 971); further: nearly all actives have a fitted effect of over 55% in size
Method in brief: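 AC50 values reflect Hill-model fits of ATP-based luminescence (CellTiter-Glo) from a human lymphoblastoid line, 2500 cells/well, treated 24 hr at 37 C.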

[5] = Cell Viability - LYMP2-020 (AID 986); further: series mostly up to about 92 µM; nearly all actives have a fitted effect of over 55% in size
Method in brief: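 Cells at 2500 per well receive a 24 hr compound exposure at 37 C. Viability is measured as ATP-dependent luciferase luminescence, with AC50 modeled from qHTS concentration-response curves.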

[6] = molecular target: Glucocorticoid receptor (Homo sapiens) (UniProt P04150); test: qHTS assay for small molecule agonists of glucocorticoid receptor signaling (AID 588532; active means well fitted curve in the direction sought with a large enough effect in the signal ratio, with a control signal flat; the % refers to the signal ratio); conditions: HeLa MMTV-bla, beta-lactamase ratio, agonist, 18 h; stronger effect = higher value; percent of dexamethasone control, DMSO zero
Method in brief: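 Quantitative HTS using CellSensor MMTV-bla HeLa cells in charcoal/dextran-treated serum; compounds tested up to 92 uM. After 18 h at 37 C, CCF4 dye reported reporter induction.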

[7] = molecular target: Peroxisome proliferator-activated receptor gamma (Homo sapiens) (UniProt P37231); test: qHTS assay for small molecule antagonists of peroxisome proliferator-activated receptor gamma signaling (AID 588537; active means well fitted inhibition curve with a large enough effect in the signal ratio, with a control signal flat, not every such curve was filed as active; the % refers to the signal ratio;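 further: reporter cells co-stimulated with 50 nM rosiglitazone agonist during compound treatment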)
Method in brief: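 Cell-based beta-lactamase assay; GW9662 served as the antagonist control. Stimulation used rosiglitazone, final 50 nM, 16 h, 37 C.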

[8] = molecular target: Vitamin D3 receptor (Homo sapiens) (UniProt P11473); test: qHTS assay for small molecule agonists of vitamin D receptor signaling (AID 588543; calls by dose curve)
Method in brief: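 VDR-UAS-bla HEK293T cells, 2000/well, 2% charcoal-stripped FBS; compound titration 16 h at 37 C; CCF4 beta-lactamase ratio read. Normalized to 50 nM 1-alpha,25-dihydroxyvitamin D3 (100%) and DMSO; Hill fit gives EC50, efficacy.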

[9] = qHTS assay for small molecule activators of the p53 signaling pathway (AID 651743; active means well fitted activation curve with a large enough effect in the signal ratio, not every such curve was filed as active; the % refers to the signal ratio; further: series mostly up to about 92 µM); conditions: HCT-116 p53RE-bla, beta-lactamase FRET ratio, 16 h; activation: stronger effect = higher value
Method in brief: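 A beta-lactamase reporter under p53 response element control, stably carried by HCT-116 cells, reported pathway activation. Test compounds were applied for 16 hours at 37 C, and fluorescence was measured 2 hours after adding the B/G FRET substrate.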

[10] = molecular target: Nuclear receptor subfamily 1 group I member 2 (Rattus norvegicus) (UniProt Q9R1A7); test: qHTS assay for small molecule activators of the rat pregnane X receptor (rPXR) signaling pathway (AID 651751; call rule not given here); conditions: rPXR reporter cells, luciferase (One-Glo), 24 h
[11] = qHTS assay for small molecule activators of the human pregnane X receptor (PXR) signaling pathway (AID 720659; call rule not given here)
[12] = KB-8-5-11 P-gp reporter qHTS against the NCATS DSHEA and TCM libraries (AID 1919977)
Method in brief: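 P-gp-overexpressing KB-8-5-11 cells were screened in colchicine-free medium at 500 cells/well, as a titration series. Cells were exposed for 72 h at 37C. Viability was read by CellTiter-Glo luminescence after 30 min at room temperature.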

[13] = qHTS assay for small molecule antagonists of peroxisome proliferator-activated receptor delta signaling (AID 588535; active means well fitted inhibition curve with a large enough effect in the signal ratio, with a control signal flat, not every such curve was filed as active; the % refers to the signal ratio;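 on max response: cells co-treated with a PPAR-delta agonist as stimulator during compound exposure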); conditions: HEK293T PPARd-UAS-bla, beta-lactamase FRET ratio, 18 h; 460 nm channel
Method in brief: (§1)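 Antagonist-mode qHTS using GeneBLAzer PPAR-delta-UAS-bla HEK293T cells; compound exposure 18 hrs at 37 C over a titration. Ratiometric CCF4 fluorescence at 460/530 nm; concentration-response points fitted to the Hill equation.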

[14] = molecular target: Peroxisome proliferator-activated receptor delta (Homo sapiens) (UniProt Q03181); test: as above
Method in brief: as §1

[15] = molecular target: Vitamin D3 receptor (Homo sapiens) (UniProt P11473); test: qHTS assay for small molecule antagonists of vitamin D receptor signaling (AID 588541; calls by dose curve;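 further: receptor activated by calcitriol during compound treatment; series mostly up to about 77 µM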)
Method in brief: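 Antagonist-mode beta-lactamase reporter assay: HEK293T VDR-UAS-bla cells were exposed to titrated compound alongside 1-alpha,25-dihydroxyvitamin D3 at 3 nM final for 16 h. Values were normalized to the 50 nM agonist control and DMSO basal, with IC50 and efficacy from Hill equation fits.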

[16] = qHTS assay for small molecule agonists of the antioxidant response element (ARE) signaling pathway (AID 651741; active means well fitted activation curve with a large enough effect in the signal ratio; the % refers to the signal ratio; further: potency means the concentration at half of the fitted maximal effect)
Method in brief: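 Agonist activity is measured as ARE-driven beta-lactamase expression in a stable HepG2 reporter line, using 16 h compound treatment at 37 C and a FRET substrate fluorescence readout after 2 h.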

[17] = qHTS assay for small molecule activators of the nuclear factor-kappa B (NF-kB) signaling pathway (AID 651749; active means well fitted activation curve with a large enough effect in the signal ratio; the % refers to the signal ratio; further: series mostly up to about 77 µM); conditions: NF-kB-bla ME-180 cells, beta-lactamase FRET ratio, 16 h; activation: stronger effect = higher value
Method in brief: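 FRET-based beta-lactamase detection in ME-180 cells reports NF-kB response-element-driven transcription following overnight (16 hr) compound treatment.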

[18] = molecular target: Bile acid receptor (Homo sapiens) (UniProt Q96RI1); test: qHTS assay for small molecule antagonists of farnesoid X receptor signaling (AID 588526; calls by dose curve)
Method in brief: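 Beta-lactamase reporter antagonist mode: HEK293T FXR-UAS-bla cells, titrated compound, CDCA stimulation, 16 h 37 C, CCF4 dye 2 h RT. Data normalized to CDCA 50 uM and DMSO; Hill-fit IC50.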

[19] = Cell Viability - LYMP1-002 - Assay at 40 hr (AID 994); further: nearly all actives have a fitted effect of over 60% in size
Method in brief: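 Concentration-dependent ATP loss after 40 hr treatment at 37 C defined toxicity; AC50 values were obtained by fitting the standard Hill equation.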

[20] = MultiTox-Fluor Cytotoxicity Assay - LYMP1-001 - Live Cells (AID 947)

Sequence of Glucocorticoid receptor (Homo sapiens) (P04150 whole entry, looked up): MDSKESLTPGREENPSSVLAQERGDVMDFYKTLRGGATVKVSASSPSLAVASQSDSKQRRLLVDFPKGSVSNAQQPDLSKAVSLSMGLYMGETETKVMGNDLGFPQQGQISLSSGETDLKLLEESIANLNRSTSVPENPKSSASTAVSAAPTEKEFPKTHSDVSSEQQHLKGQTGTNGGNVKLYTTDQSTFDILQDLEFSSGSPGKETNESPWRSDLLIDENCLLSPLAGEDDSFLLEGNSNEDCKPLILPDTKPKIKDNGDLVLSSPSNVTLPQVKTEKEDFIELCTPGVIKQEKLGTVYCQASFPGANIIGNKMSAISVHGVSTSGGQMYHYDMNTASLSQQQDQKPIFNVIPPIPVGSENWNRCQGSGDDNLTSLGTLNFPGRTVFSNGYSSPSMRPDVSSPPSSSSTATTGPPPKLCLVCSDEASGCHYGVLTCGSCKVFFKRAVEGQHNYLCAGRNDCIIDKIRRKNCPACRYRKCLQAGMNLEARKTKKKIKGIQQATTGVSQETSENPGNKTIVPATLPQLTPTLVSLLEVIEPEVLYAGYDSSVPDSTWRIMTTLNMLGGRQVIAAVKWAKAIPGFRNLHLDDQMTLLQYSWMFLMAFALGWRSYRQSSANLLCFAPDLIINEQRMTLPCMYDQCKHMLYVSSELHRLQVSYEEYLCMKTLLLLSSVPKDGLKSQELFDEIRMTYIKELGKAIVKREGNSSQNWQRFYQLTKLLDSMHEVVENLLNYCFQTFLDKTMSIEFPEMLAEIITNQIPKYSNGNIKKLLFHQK
Sequence of Peroxisome proliferator-activated receptor delta (Homo sapiens) (Q03181 whole entry, looked up): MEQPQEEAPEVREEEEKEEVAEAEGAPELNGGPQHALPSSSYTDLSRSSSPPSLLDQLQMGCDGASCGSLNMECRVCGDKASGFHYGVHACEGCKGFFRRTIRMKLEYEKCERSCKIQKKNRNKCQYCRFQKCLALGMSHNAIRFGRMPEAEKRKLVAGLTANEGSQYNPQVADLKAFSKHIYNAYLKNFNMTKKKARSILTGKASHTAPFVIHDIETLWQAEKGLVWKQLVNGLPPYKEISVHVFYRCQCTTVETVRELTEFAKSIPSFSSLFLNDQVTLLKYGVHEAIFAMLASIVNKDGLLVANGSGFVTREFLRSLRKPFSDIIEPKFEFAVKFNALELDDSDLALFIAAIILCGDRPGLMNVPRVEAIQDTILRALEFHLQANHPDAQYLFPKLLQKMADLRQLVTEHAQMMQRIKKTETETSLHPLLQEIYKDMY
Sequence of Nuclear receptor subfamily 1 group I member 2 (Rattus norvegicus) (Q9R1A7 whole entry, looked up): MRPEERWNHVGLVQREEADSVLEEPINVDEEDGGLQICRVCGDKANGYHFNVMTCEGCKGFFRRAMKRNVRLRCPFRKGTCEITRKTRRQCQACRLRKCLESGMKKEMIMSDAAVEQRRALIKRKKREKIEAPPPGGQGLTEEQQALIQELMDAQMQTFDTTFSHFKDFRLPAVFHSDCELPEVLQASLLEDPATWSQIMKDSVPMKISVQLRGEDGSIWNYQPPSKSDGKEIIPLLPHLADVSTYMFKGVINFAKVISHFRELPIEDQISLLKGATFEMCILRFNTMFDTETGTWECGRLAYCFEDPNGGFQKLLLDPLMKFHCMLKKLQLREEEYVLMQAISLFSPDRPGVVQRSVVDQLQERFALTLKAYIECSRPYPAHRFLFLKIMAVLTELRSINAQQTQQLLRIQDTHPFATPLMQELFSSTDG
Sequence of Bile acid receptor (Homo sapiens) (Q96RI1 whole entry, looked up): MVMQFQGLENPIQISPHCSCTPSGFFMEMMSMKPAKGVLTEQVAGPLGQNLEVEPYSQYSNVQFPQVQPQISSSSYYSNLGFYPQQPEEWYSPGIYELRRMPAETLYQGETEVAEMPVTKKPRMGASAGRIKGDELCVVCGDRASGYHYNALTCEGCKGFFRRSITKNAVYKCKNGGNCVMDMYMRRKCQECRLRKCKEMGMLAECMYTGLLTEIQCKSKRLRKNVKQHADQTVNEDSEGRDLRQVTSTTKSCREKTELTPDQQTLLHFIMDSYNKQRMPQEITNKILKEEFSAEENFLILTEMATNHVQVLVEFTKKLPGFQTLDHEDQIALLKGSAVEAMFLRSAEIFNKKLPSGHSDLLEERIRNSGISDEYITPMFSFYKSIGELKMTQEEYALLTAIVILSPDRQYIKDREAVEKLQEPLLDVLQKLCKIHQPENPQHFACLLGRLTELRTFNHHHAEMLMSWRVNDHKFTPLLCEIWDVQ
Sequence of Peroxisome proliferator-activated receptor gamma (Homo sapiens) (P37231 whole entry, looked up): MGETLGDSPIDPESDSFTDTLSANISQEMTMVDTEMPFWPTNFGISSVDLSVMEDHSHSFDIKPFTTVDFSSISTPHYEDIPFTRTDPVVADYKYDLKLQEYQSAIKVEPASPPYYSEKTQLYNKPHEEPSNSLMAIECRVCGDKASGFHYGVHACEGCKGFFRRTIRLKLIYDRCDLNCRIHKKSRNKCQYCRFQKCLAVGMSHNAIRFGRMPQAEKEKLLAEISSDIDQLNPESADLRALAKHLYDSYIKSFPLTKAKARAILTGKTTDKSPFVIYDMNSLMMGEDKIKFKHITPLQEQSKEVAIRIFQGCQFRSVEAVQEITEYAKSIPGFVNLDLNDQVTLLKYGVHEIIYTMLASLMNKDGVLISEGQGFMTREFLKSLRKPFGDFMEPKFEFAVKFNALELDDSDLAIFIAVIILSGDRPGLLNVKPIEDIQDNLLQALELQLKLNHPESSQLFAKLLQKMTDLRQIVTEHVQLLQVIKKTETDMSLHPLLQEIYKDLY
Sequence of Cytochrome P450 3A4 (Homo sapiens) (P08684 whole entry, looked up): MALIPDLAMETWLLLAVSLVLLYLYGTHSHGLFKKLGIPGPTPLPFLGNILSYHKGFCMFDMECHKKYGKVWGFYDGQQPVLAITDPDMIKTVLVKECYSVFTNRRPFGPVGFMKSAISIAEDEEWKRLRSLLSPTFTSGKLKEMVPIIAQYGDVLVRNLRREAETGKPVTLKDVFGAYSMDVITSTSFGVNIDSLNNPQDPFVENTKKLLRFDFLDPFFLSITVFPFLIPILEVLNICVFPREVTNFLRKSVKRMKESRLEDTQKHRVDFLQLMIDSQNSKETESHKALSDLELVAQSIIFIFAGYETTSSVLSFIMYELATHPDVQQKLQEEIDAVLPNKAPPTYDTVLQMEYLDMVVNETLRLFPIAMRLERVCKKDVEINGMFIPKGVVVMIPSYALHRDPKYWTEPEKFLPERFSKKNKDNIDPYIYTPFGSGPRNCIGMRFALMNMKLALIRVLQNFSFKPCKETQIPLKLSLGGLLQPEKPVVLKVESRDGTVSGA
Sequence of Vitamin D3 receptor (Homo sapiens) (P11473 whole entry, looked up): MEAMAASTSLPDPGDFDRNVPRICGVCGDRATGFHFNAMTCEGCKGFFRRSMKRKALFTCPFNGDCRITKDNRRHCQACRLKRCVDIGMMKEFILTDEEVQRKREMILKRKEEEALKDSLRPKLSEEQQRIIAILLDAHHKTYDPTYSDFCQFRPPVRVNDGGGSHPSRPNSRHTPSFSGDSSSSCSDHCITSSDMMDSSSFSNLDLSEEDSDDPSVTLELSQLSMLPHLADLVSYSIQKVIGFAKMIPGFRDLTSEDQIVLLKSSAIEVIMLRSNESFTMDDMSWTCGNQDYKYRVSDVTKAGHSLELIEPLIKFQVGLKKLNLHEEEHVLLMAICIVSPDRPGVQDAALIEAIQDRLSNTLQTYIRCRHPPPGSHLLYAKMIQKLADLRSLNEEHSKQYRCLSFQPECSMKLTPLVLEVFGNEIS

Structure (SMILES) | outcome [1] | Potency [2] | Potency [3] | Potency [4] | Potency [5] | activation [6] | Potency [7] | outcome [8] | activation [9] | max response [10] | outcome [11] | Potency [12] | max response [13] [%] | Potency [14] | outcome [15] | Potency [16] | activation [17] | outcome [18] | Potency [19] | Potency [20]
C[C@]12CC[C@H]3[C@@H](CCC4=CC(=O)CC[C@@]43C)[C@@H]1CC[C@@H]2O | inactive | inactive | inactive | inactive | inactive | -9.17% (inactive) | inactive | inactive | -0.245% (inactive) | 3.05% (inactive) | inactive |  |  |  |  |  |  |  |  | 
C=C(C)[C@H]1CC=C(C)CC1 |  |  |  |  |  |  |  |  |  |  |  | inactive |  |  |  |  |  |  |  | 
COC1=CC(=O)O[C@@H](/C=C/c2ccc3c(c2)OCO3)C1 | inactive | 2.51 µM (active) |  | inactive |  | -3.44% (inactive) | inactive | inactive | -5.07% (inactive) |  |  |  | 27.2 | inactive | inactive | 6.68 µM (active) |  |  |  | 
Cc1ccccc1N | inactive | inactive and 25.1 µM (active) | inactive |  | inactive |  |  |  | -1.62% (inactive) and -3.19% (inactive) | -2.81% (inactive) and 0.311% (inactive) | inactive |  | 7.62 | inactive |  | inactive | 0.244% (inactive) and -0.381% (inactive) |  |  | 
O=NN(c1ccccc1)c1ccccc1 |  | inactive | inactive |  |  | -1.26% (inactive) and -2.24% (inactive) | inactive |  | -0.087% (inactive) and -2.72% (inactive) | 2.63% (inactive) and 4.55% (inactive) | inactive |  | 35.3 | inactive |  |  |  | inactive |  | 
Oc1ccc(Cl)cc1Cl | inactive | inactive |  | inactive | inactive | -5.35% (inactive) and -2.01% (inactive) | inactive | inactive | 1.07% (inactive) and -2.53% (inactive) | 0.337% (inactive) and 1.54% (inactive) | inactive |  | 0.988 | inactive | inactive | inactive |  | inactive |  | 
Clc1cccc(C(Cl)(Cl)Cl)n1 |  |  | inactive | inactive |  |  | inactive |  | 0.471% (inactive) and 1.28% (inactive) | -2.08% (inactive) and -3.74% (inactive) | inactive |  |  |  |  | inactive |  | inactive | inactive | 
Cc1ccc2ccccc2c1 |  | inactive |  |  | inactive |  | inactive | inactive | -0.481% (inactive) | 6.07% (inactive) | inactive |  | 14.3 | inactive | inactive | inactive | -0.574% (inactive) | inactive | inactive | inactive
